{"source": "PubChem BioAssay (NCATS)", "note": "Records with an inconclusive call do not appear. The source made the active and inactive calls. Calls come from the whole dose curve; as a rule, active = well fitted inhibition curve with a large enough effect; inconclusive = small, poorly fitted or top-dose-only effect; inactive = no such curve, though single readings can be large or run the other way. Potency is the fitted concentration of half-maximal effect."}
{"assay": "qHTS to identify inhibitors of the type 1 interferon - major histocompatibility complex class I in skeletal muscle: primary screen against the NCATS Mechanism Interrogation Plate v5.0 (MIPE) Libary (AID 1347411); note: nearly all actives have a fitted effect of over 65% in size", "conditions": "iHSKM cells + IFN-b, HiBiT-tagged MHC-I luminescence, 24 h; series mostly up to 45.8 µM", "procedure,_shortened": "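Luminescence from CRISPR HiBit-tagged endogenous HLA-B in human myoblasts reported MHC class I level after 24 h of IFN-beta (4 ng/ml) plus compound. Compounds ran as 11-point 1:3 series, top 46 uM final.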"}
{"smiles": "O=C(c1ccc(Nc2nccc(-c3cc4ccccc4s3)n2)cc1)N1CCC(N2CCCC2)CC1", "Potency": "5.23 µM (active)"}
{"smiles": "Cn1c2cc(S(C)=O)sc2c2cnn(Cc3cccc(N)c3)c(=O)c21", "note": "(stereo not given)", "Potency": "inactive"}
{"smiles": "COc1ccc(OC)c(-c2nnc3ccc(-c4ccc(OC)c(O[C@@H]5CCOC5)c4)nn23)c1", "Potency": "inactive"}
{"smiles": "C[C@@]12O[C@@H](C[C@]1(O)CO)n1c3ccccc3c3c4c(c5c6ccccc6n2c5c31)CNC4=O", "Potency": "0.739 µM (active)"}
{"smiles": "O=c1[nH]c(=O)n(C2CCCO2)cc1F", "note": "(stereo not given)", "Potency": "inactive"}
{"smiles": "CC(C)c1nn(-c2c(Cl)cccc2Cl)c2nc(Cc3ccc(OCCO)cc3)[nH]c(=O)c12", "Potency": "0.0294 µM (active)"}
{"smiles": "CNC(=O)c1cc(Oc2ccc(NC(=O)Nc3cc(C(C)(C)C)nn3-c3ccc4ncccc4c3)c(F)c2)ccn1", "Potency": "8.29 µM (active)"}
{"smiles": "CN1c2cc(O)c(N=NC(N)=O)cc2CC1S(=O)(=O)O", "note": "(stereo not given)", "Potency": "inactive"}
{"smiles": "C1Cc2[nH]nc(-c3nn[nH]n3)c2C1", "Potency": "inactive"}
{"smiles": "CCN1CCN(Cc2ccc(-c3cc4c(N[C@H](C)c5ccccc5)ncnc4[nH]3)cc2)CC1", "Potency": "18.6 µM (active)"}
{"smiles": "Cc1ccc(-c2ncn(-c3ccc(Nc4nccc(-c5cccc(N6CCOCC6)c5)n4)cc3)n2)cn1", "Potency": "0.829 µM (active)"}
{"smiles": "CC[C@H](CO)Nc1nc(NCc2ccccc2)c2ncn(C(C)C)c2n1", "Potency": "29.4 µM (active)"}
{"smiles": "CC(C)c1noc(N2CCC(COc3ccc(-c4ccc(S(C)(=O)=O)cc4)nc3)CC2)n1", "Potency": "inactive"}
{"smiles": "CN1CCN(c2cc(C(=O)Nc3ccc4c(c3)-c3c(c(C(N)=O)nn3-c3ccc(F)cc3)CC4)c(Cl)cn2)CC1", "Potency": "18.6 µM (active)"}
{"smiles": "CN(C)CCCN=c1c2ccccc2n(C)c2[nH]c(=O)n(C)c(=O)c12", "Potency": "16.5 µM (active)"}
{"smiles": "CCS(=O)(=O)c1cccc(-c2cc(C(=O)NC3CCN(C)CC3)c(C)c3[nH]c4ncc(C)cc4c23)c1", "Potency": "1.86 µM (active)"}
{"smiles": "Nc1nc(NCCNc2ncc(-n3ccnc3)c(-c3ccc(Cl)cc3Cl)n2)ccc1[N+](=O)[O-]", "Potency": "14.7 µM (active)"}
{"smiles": "CCc1c2c(nc3ccc(O)cc13)-c1cc3c(c(=O)n1C2)COC(=O)[C@]3(O)CC", "Potency": "1.17 µM (active)"}
{"smiles": "CC1(C)CCC(c2ccc(Cl)cc2)=C(CN2CCN(c3ccc(C(=O)NS(=O)(=O)c4ccc(N[C@H](CCN5CCOCC5)CSc5ccccc5)c(S(=O)(=O)C(F)(F)F)c4)cc3)CC2)C1", "Potency": "inactive"}
{"smiles": "COc1cc2nccc(Oc3ccc(NC(=O)C4(C(=O)Nc5ccc(F)cc5)CC4)cc3)c2cc1OC", "Potency": "8.29 µM (active)"}
{"smiles": "Cc1[nH]nc2ccc(-c3cncc(OC[C@@H](N)Cc4ccccc4)c3)cc12", "Potency": "1.86 µM (active)"}
{"smiles": "COc1ccc(CC2c3cc(OC)c(OC)cc3CC[N+]2(C)CCC(=O)OCCCCCOC(=O)CC[N+]2(C)CCc3cc(OC)c(OC)cc3C2Cc2ccc(OC)c(OC)c2)cc1OC", "note": "(stereo not given)", "Potency": "inactive"}
{"smiles": "OCCCNc1cc(-c2ccnc(Nc3cccc(Cl)c3)n2)ccn1", "Potency": "0.0415 µM (active)"}
{"smiles": "COc1ccc(F)c(F)c1C(=O)c1cnc(NC2CCN(S(C)(=O)=O)CC2)nc1N", "Potency": "2.94 µM (active)"}
{"smiles": "Cc1cn(-c2cc(NC(=O)c3ccc(C)c(Nc4nccc(-c5cccnc5)n4)c3)cc(C(F)(F)F)c2)cn1", "Potency": "inactive"}
